The values below come from PubChem BioAssay (Tox21).

Unmarked numbers belong to inactive results. Records with an inconclusive call do not appear. Active and inactive are the calls of the source. Unless noted, the call rests on the fitted dose curve; in most records, active means well fitted curve in the direction sought with a large enough effect in the repeat runs; inconclusive means weak or mixed curves; inactive means no such curve, though single readings can be large; an effect the other way counts as inactive or inconclusive.

Assay [1] can be described thus: qHTS RealTime-Glo MT Cell Viability Assay in HepG2 cells - 16 hour (AID 1224885). Further: nearly all actives have a fitted effect of over 50% in size. Further: potency means the concentration at half of the fitted maximal effect. In a few lines:
(§1)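 Cell number in HepG2 cultures estimated from NanoLuc luminescence generated by metabolic reduction of a prosubstrate by living cells. The homogeneous, nonlytic format allowed repeated reads at 0, 8, 16, 24, 32 and 40 h of compound exposure.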
(In general: Quantitative high-throughput screening tests each substance at several concentrations.)

Assay [2] in a line: qHTS RealTime-Glo MT Cell Viability Assay in HEK293 cells - 24 hour (AID 1224886). Further: nearly all actives have a fitted effect of over 50% in size. Further: potency means the concentration at half of the fitted maximal effect. On activity change, negative = cytotoxicity: top concentration of the series differs between compounds. In a few lines: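 Homogeneous bioluminescent viability format in HEK293 cells (600 cells/well). Following 5 h at 37 C/5% CO2, 23 nL compound was pintooled; the signal was measured repeatedly during 40 h incubation.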
Assay [3] can be described thus: qHTS RealTime-Glo MT Cell Viability Assay in HEK293 cells - 8 hour (AID 1224887). Further: nearly all actives have a fitted effect of over 50% in size. Further: potency means the concentration at half of the fitted maximal effect. On activity change, negative = cytotoxicity: top concentration of the series differs between compounds. In a few lines: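 Measured as luminescence from the same continuously cultured HEK293 wells at successive time points (0, 8, 16, 24, 32, 40 h) after compound addition. Reagent present from seeding; dosing at 5 h; incubation 37 C.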
Assay [4] is described as follows: A CellTox Green Cytotoxicity Assay to monitor cytotoxicity in HEK293 cells - 16 hour (AID 1224888). Further: nearly all actives have a fitted effect of over 35% in size. Further: potency means the concentration at half of the fitted maximal effect. In a few lines: (§2)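 Homogeneous no-lysis format: HEK293 cell suspension mixed with CellTox Green reagent, seeded, incubated 5 h at 37 C/5% CO2, then dosed by pintool with compound in DMSO.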
Assay [5] in a line: qHTS RealTime-Glo MT Cell Viability Assay in HepG2 cells - 0 hour (AID 1224889). Further: nearly all actives have a fitted effect of over 50% in size. A digest of the protocol:
as §1

Assay [6] is described as follows: A CellTox Green Cytotoxicity Assay to monitor cytotoxicity in HepG2 cells - 8 hour (AID 1224890). Further: nearly all actives have a fitted effect of over 45% in size. Further: potency means the concentration at half of the fitted maximal effect. A digest of the protocol: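 Fluorescent DNA-binding dye, 600 HepG2 cells/well, 5 h preincubation then compound in DMSO; same plates read at 0–40 h, 37 C.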
Assay [7] is described as follows: qHTS assay to identify small molecule antagonists of the estrogen receptor alpha (ER-alpha) signaling pathway using the BG1 cell line in the presence of 0.1 nM 17-beta-estradiol - cell viability counter screen (AID 1259241). Further: nearly all actives have a fitted effect of over 40% in size. In a few lines: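 VM7Luc4E2, 4,000 cells/well, phenol red-free medium + 10% charcoal-stripped FBS; 24 hr plating; cpd + 0.1 nM E2 final, 22 hr 37C/5% CO2; CellTiter-Fluor 30 min, fluorescence.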

A short description of assay [8]: qHTS assay to identify small molecule antagonists of the androgen receptor (AR) signaling pathway using the MDA cell line in the presence of 0.5 nM R1881 - cell viability counter screen (AID 1259242). Further: nearly all actives have a fitted effect of over 45% in size. In a few lines: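 Human breast carcinoma MDA-kb2 cells, cultured without CO2, receive compounds alongside 0.5 nM (final) R1881 agonist. After 16 hr at 37C, viability is taken as live-cell protease signal.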

Assay [9] concerns the target Estrogen receptor (Homo sapiens) (UniProt P03372). Description: qHTS assay to identify small molecule antagonists of the estrogen receptor alpha (ER-alpha) signaling pathway using the BG1 cell line in the presence of 0.1 nM 17-beta-estradiol (AID 1259244). Further: nearly all actives have a fitted effect of over 50% in size. Further: potency means the concentration at half of the fitted maximal effect. A digest of the protocol: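 Seeding of stripped-serum-adapted VM7Luc4E2 cells, 24 h attachment, compound transfer, then 0.1 nM final 17beta-estradiol; after 22 h incubation, ONE-Glo reagent and luminescence reading.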

Assay [10] can be described thus: qHTS assay to identify small molecule HDAC inhibitors (AID 1259364). Further: potency means the concentration at half of the fitted maximal effect.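 Further: wild-type HCT-116 cells with endogenous class I/II HDAC activity; nearly all actives have a fitted effect of over 45% in size.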 On activity change, negative = inhibition: top concentration of the series differs between compounds. A digest of the protocol: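 After a 2 hr compound incubation (37C, 5% CO2), HCT-116 cells seeded at 1,500/well the day before received HDAC-Glo reagent; signal read as luminescence after 30 min at room temperature.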
A short description of assay [11]: qHTS assay to identify small molecule HDAC inhibitors - cell viability counter screen (AID 1259365). A digest of the protocol:
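Luminescence from CellTiter-Glo, developed 30min at room temperature, reports viability of wild-type HCT-116 cells treated 2hr with compounds at 37 C and 5% CO2 after overnight plating.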

Assay [12] in a line: qHTS assay to identify small molecule agonists of the sonic hedgehog signaling (Shh) pathway - cell viability counter screen (AID 1259366). Further: nearly all actives have a fitted effect of over 50% in size. Further: potency means the concentration at half of the fitted maximal effect. In a few lines: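 Cytotoxicity counter screen run in the same wells as the Shh reporter assay. NIH/3T3 cells carrying a Gli1 response element–driven luciferase were treated with DMSO-dissolved compounds for 24hr, and live-cell protease activity was measured with CellTiter-Fluor.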

Assay [13] can be described thus: qHTS assay to identify small molecule antagonists of the sonic hedgehog signaling (Shh) pathway - cell viability counter screen (AID 1259367). Further: nearly all actives have a fitted effect of over 55% in size. A digest of the protocol:
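CellTiter-Fluor signal in conditioned medium-stimulated 3T3 Gli1-Luc cells, 23 hr compound exposure, 37C.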

A short description of assay [14]: qHTS assay to identify small molecule agonists of the sonic hedgehog signaling (Shh) pathway (AID 1259368; calls by dose curve; further: nearly all actives have a fitted effect of over 15% in size; further: potency means the concentration at half of the fitted maximal effect;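 on activity change: NIH/3T3-derived 3T3Gli1-Luc cells carrying a stable Gli1-driven firefly luciferase reporter; series mostly up to about 92 µM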). A digest of the protocol: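 Stable NIH/3T3 Gli1-Luc reporter clone; 24 hr cpd exposure after a 4 hr settling period; luminescence endpoint.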
The target in assay [15] is Estrogen receptor beta (Homo sapiens) (UniProt Q92731). Description: qHTS assay to identify small molecule agonists of the estrogen receptor beta (ER-beta) signaling pathway (AID 1259377; active means well fitted activation curve with a large enough effect in the signal ratio in the repeat runs, not every such curve was filed as active; the % refers to the signal ratio). In a few lines: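 HEK293T ER-beta-UAS-bla; 2% charcoal-stripped FBS; cells pre-incubated 6 hr, compound 16 hr, 37C/5% CO2; LiveBLAzer B/G FRET substrate 2 h RT; fluorescence intensity read.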
Estrogen receptor beta (Homo sapiens), sequence (Q92731 whole entry, looked up): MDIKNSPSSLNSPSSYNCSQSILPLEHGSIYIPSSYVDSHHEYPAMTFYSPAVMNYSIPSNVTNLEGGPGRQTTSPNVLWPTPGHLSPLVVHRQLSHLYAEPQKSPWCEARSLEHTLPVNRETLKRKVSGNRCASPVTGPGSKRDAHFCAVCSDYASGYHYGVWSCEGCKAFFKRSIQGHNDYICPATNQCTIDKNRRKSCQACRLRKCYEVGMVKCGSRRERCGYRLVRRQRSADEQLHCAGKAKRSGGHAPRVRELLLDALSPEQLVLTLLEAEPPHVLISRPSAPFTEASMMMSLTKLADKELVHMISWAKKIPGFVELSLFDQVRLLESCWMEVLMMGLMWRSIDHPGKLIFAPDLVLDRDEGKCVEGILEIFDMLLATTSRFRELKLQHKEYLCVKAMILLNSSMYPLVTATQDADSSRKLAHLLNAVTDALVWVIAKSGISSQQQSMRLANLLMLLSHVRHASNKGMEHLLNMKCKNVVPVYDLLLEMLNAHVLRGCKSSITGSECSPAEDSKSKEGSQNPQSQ

Assay [16] shares this target. Description: qHTS assay to identify small molecule antagonists of the estrogen receptor beta (ER-beta) signaling pathway (AID 1259378; active means well fitted inhibition curve with a large enough effect in the signal ratio in the repeat runs, not every such curve was filed as active; the % refers to the signal ratio; further: potency means the concentration at half of the fitted maximal effect). In a few lines: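 Antagonist mode: compounds added to beta-lactamase reporter HEK293T ER-beta-UAS cells stimulated with E2 (1nM final), 16 hr at 37C. LiveBLAzer B/G FRET substrate, 2 hours room temperature, fluorescence read-out.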

In assay [17] the target is Androgen receptor (Homo sapiens) (UniProt P10275). Nature of the assay: qHTS assay to identify small molecule antagonists of the androgen receptor (AR) signaling pathway using the MDA cell line in the presence of 0.5 nM R1881 (AID 1259243). Further: nearly all actives have a fitted effect of over 50% in size. In a few lines:
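Cells: MDA-kb2 (MMTV-luc). Stimulus: 0.5 nM R1881. Time: 16 hr, 37C, no CO2. Detection: ONE-Glo luminescence after 30 min at RT.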

Assay [18] is described as follows: qHTS assay to identify small molecule antagonists of the sonic hedgehog signaling (Shh) pathway (AID 1259369; calls by dose curve; further: nearly all actives have a fitted effect of over 45% in size; further: potency means the concentration at half of the fitted maximal effect). A digest of the protocol:
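Gli1 transcriptional reporter (firefly Luc) in NIH/3T3 background, conditioned-medium activated. 24hr exposure, luminescence endpoint.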

The nature of assay [19]: A CellTox Green Cytotoxicity Assay to monitor cytotoxicity in HEK293 cells - 8 hour (AID 1224884). Further: nearly all actives have a fitted effect of over 35% in size. A digest of the protocol: as §2
On the % scale 0 is the no-effect control and ±100 the full control effect.

Androgen receptor (Homo sapiens), sequence (P10275 whole entry, looked up): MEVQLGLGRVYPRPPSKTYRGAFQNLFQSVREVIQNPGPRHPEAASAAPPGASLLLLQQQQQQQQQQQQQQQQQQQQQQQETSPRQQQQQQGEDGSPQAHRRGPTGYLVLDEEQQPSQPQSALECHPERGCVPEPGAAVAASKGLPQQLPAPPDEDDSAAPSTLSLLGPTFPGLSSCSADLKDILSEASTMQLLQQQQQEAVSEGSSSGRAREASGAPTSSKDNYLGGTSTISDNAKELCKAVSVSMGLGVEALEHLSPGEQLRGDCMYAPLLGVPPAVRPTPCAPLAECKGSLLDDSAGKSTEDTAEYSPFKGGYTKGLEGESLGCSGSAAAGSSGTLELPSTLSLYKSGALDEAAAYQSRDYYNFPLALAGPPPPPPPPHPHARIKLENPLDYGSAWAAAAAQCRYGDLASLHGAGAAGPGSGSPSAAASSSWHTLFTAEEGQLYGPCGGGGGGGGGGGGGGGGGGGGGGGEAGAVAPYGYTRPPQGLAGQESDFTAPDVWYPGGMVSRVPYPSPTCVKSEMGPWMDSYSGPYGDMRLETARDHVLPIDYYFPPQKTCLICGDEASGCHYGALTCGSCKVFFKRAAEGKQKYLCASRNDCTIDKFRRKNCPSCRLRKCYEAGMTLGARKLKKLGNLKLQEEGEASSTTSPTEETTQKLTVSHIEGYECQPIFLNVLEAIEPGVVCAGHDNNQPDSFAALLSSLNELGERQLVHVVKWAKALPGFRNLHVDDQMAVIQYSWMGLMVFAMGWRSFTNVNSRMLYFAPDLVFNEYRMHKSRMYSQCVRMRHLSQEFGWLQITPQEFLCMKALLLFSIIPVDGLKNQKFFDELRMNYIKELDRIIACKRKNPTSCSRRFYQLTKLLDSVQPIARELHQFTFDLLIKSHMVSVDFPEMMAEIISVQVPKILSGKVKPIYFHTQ
Estrogen receptor (Homo sapiens), sequence (P03372 whole entry, looked up): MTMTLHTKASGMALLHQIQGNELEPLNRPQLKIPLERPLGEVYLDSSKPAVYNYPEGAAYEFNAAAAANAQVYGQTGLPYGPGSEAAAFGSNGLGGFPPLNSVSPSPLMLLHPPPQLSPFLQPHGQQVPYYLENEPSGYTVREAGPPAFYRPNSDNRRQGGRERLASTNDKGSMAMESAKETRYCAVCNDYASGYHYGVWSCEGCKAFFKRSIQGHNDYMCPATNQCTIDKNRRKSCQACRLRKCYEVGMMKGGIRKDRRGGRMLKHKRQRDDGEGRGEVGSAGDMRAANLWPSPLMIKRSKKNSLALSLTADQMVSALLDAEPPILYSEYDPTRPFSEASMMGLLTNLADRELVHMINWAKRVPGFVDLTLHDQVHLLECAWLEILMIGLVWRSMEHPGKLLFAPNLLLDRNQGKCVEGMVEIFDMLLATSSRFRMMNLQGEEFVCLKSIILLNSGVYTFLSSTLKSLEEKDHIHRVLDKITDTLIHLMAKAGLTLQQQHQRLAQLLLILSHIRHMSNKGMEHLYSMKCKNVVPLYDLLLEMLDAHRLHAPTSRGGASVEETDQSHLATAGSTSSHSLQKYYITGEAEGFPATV

With `C=CC(=O)O[C@H]1C[C@@H]2CC[C@@]1(C)C2(C)C`, the Potency entry in assay [1], in assay [2], in assay [3], in assay [4], in assay [5] and in assay [6] was “inactive” each time. Further, the Potency entry in assay [7], in [8], in assay [9], in assay [10], in assay [11] and in assay [12] was “inactive” in each case. For the same compound, the Potency entry in assay [13], in [14] and in assay [16] was “inactive” each time. The outcome in [15] was inactive.

Turning to `Cc1ccc2nc(-c3ccc(N)cc3)sc2c1S(=O)(=O)O`, the Potency entry in assay [1], in assay [2], in [3], in [5], in [6] and in assay [7] was “inactive” in each case. In addition, the Potency result in assay [8], in [17], in [11], in assay [12], in assay [13] and in [18] was “inactive” throughout. Besides, the values for the Potency in assay [10] and in assay [14] were 3.8 µM (active) and 1.9 µM (active), respectively.

With `CCCC(C)C=O` (stereo unspecified), the Potency result in [1], in assay [2], in assay [3], in assay [4], in assay [5] and in assay [6] was “inactive” throughout. Further, the Potency entry in assay [7], in [8], in assay [9], in assay [10], in assay [11] and in assay [12] was “inactive” throughout. Further, the Potency result in [13], in assay [14], in assay [18] and in assay [16] was “inactive” each time. For the same compound, the outcome in assay [15] was inactive.

Take `CC(C)(c1ccc(Oc2ccc(N)cc2)cc1)c1ccc(Oc2ccc(N)cc2)cc1`: the Potency result in assay [19], in [4], in assay [5], in assay [6], in assay [7] and in assay [10] was “inactive” in each case. For the same compound, the Potency result in assay [11], in [12], in assay [13] and in assay [14] was “inactive” each time. Besides, the Potency in assay [9] was 61.1 µM (active). In assay [15], the result was inactive.

Regarding `CCCCCCCCCC[N+](C)(CCCCCCCCCC)CCC[Si](OC)(OC)OC`, the Potency in assay [1] is 49 µM (active); in assay [2], 24.5 µM (active); in assay [3], 19.5 µM (active); in assay [4], 49 µM (active); in [6] it was 43.6 µM (active). For the same compound, the Potency entry in assay [5], in assay [7], in [10], in assay [14] and in assay [16] was “inactive” throughout. Besides, the compound was called inactive in [15].

Take `CC(C)=CCC[C@H](C)CC=O`: the Potency entry in assay [1], in [2], in assay [3], in assay [5], in assay [6] and in assay [7] was “inactive” throughout. The Potency result in assay [8], in [10], in assay [11], in [12], in assay [13] and in assay [14] was “inactive” in each case. In assay [18], the Potency result is “inactive”.

As to `CC(C)C(=O)C(C)C`, the Potency entry in assay [1], in assay [2], in assay [3], in [4], in assay [5] and in assay [6] was “inactive” each time. Moreover, the Potency entry in assay [8], in [17], in assay [10], in assay [11], in assay [12] and in assay [13] was “inactive” throughout. The Potency entry in assay [14] and in [16] was “inactive” throughout. In assay [15], the compound was classed as inactive.

Turning to `Nc1c(Br)cc([N+](=O)[O-])cc1Br`, the Potency entry in [1], in assay [2], in assay [3], in assay [5], in assay [6] and in assay [7] was “inactive” throughout. Moreover, the Potency result in assay [8], in [9], in assay [10], in [11], in [12] and in assay [13] was “inactive” throughout. Besides, the Potency result in [14] and in assay [16] was “inactive” throughout. Besides, in assay [15], the compound was called inactive.

As for `CN1CCN(CCCN2c3ccccc3Sc3ccc(Cl)cc32)CC1`, the Potency entry in [19], in assay [3], in assay [7], in [8], in [9] and in [10] was “inactive” throughout. Further, the Potency entry in [11] and in assay [14] was “inactive” throughout. In assay [12], the Potency was 10.6 µM (active).

`O=C1CCCCCCCCCCCCCC1`: the Potency entry in assay [1], in [2], in assay [3], in assay [5], in assay [6] and in assay [7] was “inactive” each time. Further, the Potency entry in assay [8], in [10], in assay [11], in assay [12], in [13] and in [14] was “inactive” in each case. In addition, the Potency result in [18] and in [16] was “inactive” throughout. Further, the Potency in assay [4] is 43.6 µM (active). In assay [15], the outcome was inactive.

With `COc1cc2ncnc(Nc3cccc(Cl)c3)c2cc1OC`, the activity change, negative = cytotoxic in assay [1] is -11.4% [at 15.8 µM]. In addition, the activity change, negative = cytotoxicity in assay [2] is -2.37% [at 15.8 µM]; in assay [3], -3.64% [at 15.8 µM]; in [5] it was -27.3% [at 15.8 µM]; in assay [7], -7.05% [at 19 µM]; in [11], 2.53% [at 19 µM]. Further, the activity change is -3.26% [at 15.8 µM, active compounds read high] in assay [4] and -3.79% [at 18.9 µM, active compounds read high] in [14]. For the same compound, the cytotoxicity increase in assay [6] was -18% [at 15.8 µM]. Further, the values for the viability change, negative = cytotoxic in [8] and in assay [13] were -6.19% [at 19 µM] and -19.1% [at 19 µM], respectively. Moreover, the activity, negative = inhibition was 23.3% [at 19 µM] in assay [17] and -15.9% [at 19 µM] in assay [16]. Further, the activity change, negative = inhibition in [10] was -7.18% [at 19 µM]. Further, the activation in assay [15] was -5.03% [at 19 µM].

In the case of `CCC(C)(C)c1ccc(CC(C)CN2C[C@@H](C)O[C@@H](C)C2)cc1` (stereo partly specified), the Potency entry in assay [1], in [2], in assay [3], in assay [5], in assay [7] and in assay [8] was “inactive” each time. For the same compound, the Potency result in [9], in [10], in [11], in assay [12], in assay [13] and in assay [14] was “inactive” in each case.

Take `CCCCCCCCOC(=O)c1cc(O)c(O)c(O)c1`: the Potency in assay [1] is 19.5 µM (active); in assay [2], 11 µM (active); in assay [3], 5.49 µM (active); in [12], 24.3 µM (active); in assay [18] it was 2.17 µM (active); in assay [16], 15.4 µM (active). Further, the Potency entry in assay [5], in assay [10], in assay [11] and in assay [14] was “inactive” each time. In addition, the call in [15] was inactive.

Take `NCc1ccco1`: the Potency entry in [1], in assay [2], in [3], in assay [5], in assay [6] and in [7] was “inactive” throughout. In addition, the Potency entry in assay [8], in assay [10], in [11], in assay [12], in assay [13] and in assay [14] was “inactive” throughout. Besides, the Potency entry in assay [18] and in assay [16] was “inactive” in each case. The call in assay [15] was inactive.
